Drawing on PubChem BioAssay (NCI), this text covers growth for eight molecules.

Holding throughout (experiment): NCI-60 one-dose screen, 48 h (100 = growth as untreated, 0 = no growth, -100 = all killed)
Test [1] deals with SN12C renal. Conditions: 10 µM unless noted.
For test [2], the system named is UO-31 renal. Conditions: 10 µM unless noted.
Test [3] has as its system TK-10 renal. Conditions: 10 µM unless noted.
Test [4] concerns ACHN renal. Particulars: 10 µM unless noted.
In test [5] the test system is CAKI-1 renal. Particulars: 10 µM unless noted.
Test [6] deals with A498 renal. Particulars: 10 µM unless noted.
The subject of test [7] is CCRF-CEM leukemia. Particulars: 10 µM unless noted.
The subject of test [8] is MOLT-4 leukemia. Conditions: 10 µM unless noted.
Test [9] relates to SR leukemia. Particulars: 10 µM unless noted.
The test system of test [10] is RPMI-8226 leukemia. Particulars: 10 µM unless noted.
Test [11] concerns OVCAR-8 ovarian. Particulars: 10 µM unless noted.
The test system of test [12] is OVCAR-5 ovarian. Particulars: 10 µM unless noted.
The test system of test [13] is OVCAR-4 ovarian. Particulars: 10 µM unless noted.
For test [14], the system named is SK-OV-3 ovarian. Conditions: 10 µM unless noted.
The test system of test [15] is IGROV1 ovarian. Conditions: 10 µM unless noted.
The test system of test [16] is OVCAR-3 ovarian. Conditions: 10 µM unless noted.
The test system of test [17] is HS 578T breast. Particulars: 10 µM.
In test [18] the test system is NCI/ADR-RES ovarian. Particulars: 10 µM unless noted.

Structures are written as SMILES. The panel holds about 83,000 compounds, 20% with a hit somewhere; the sample as a whole holds those more often.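 Values shown are percent growth following 48 h exposure of cells in 96-well plates to a single concentration of compound; below 10 was considered active.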 Unmarked numbers belong to inactive results. Active and inactive are the calls of the source.

In the case of `Nc1c(C(=O)c2ccc(Br)cc2)sc2nc3c(cc12)CCCC3`, the growth was 90.7% in test [1]; 89.7% in test [2]; 108% in [3]; 96.3% in test [4]; 105% in test [5]; 70.9% in test [6]. The growth in test [7] is 89.9%; in [8], 96.4%; in test [9], 65.3%; in test [10], 94.6%; in test [11], 98.7%; in [12], 88%. Besides, the growth was 105% in test [13]; 106% in test [14]; 108% in [15]; 95.4% in test [16]; 109% in test [17]; 85.7% in [18].
Take `Clc1ccc(Nc2ncnc3c2sc2ncccc23)cc1`: the growth in test [1] was 20.5%; in test [2], -13.8% (active); in test [3], 59.3%; in test [4], 14.7%; in [5], 15.3%; in test [6], 18.7%. For the same molecule, the growth in test [7] is 21.2%; in test [8] it was 15%; in test [9] it was 10.4%; in test [10] it was 38.2%; in test [11], 12.2%; in test [12], 58.2%. Besides, the growth in test [13] was 85.4%; in test [14], 28.6%; in test [15], 66.2%; in [16] it was 56.6%; in test [17], 86.8%; in [18] it was 19.1%.
With `COc1cc(C2CC(c3ccc(Nc4ccnc5cc(Cl)ccc45)cc3)=NN2c2ccccc2)cc(OC)c1OC` (stereo unspecified), the growth was 76.3% in test [1]; 57.8% in test [2]; 89.8% in [3]; 77.1% in test [4]; 48.2% in test [5]; 61% in [6]. The growth in [7] is 47.5%; in [8], 62.3%; in [9], 24.8%; in test [10], 49.7%; in test [11], 81.2%; in [12] it was 86.4%. Moreover, the growth in test [13] was 123%; in test [14], 90.3%; in [15] it was 106%; in test [16], 86.7%; in test [17] it was 72.4%.
For the molecule `Cc1nc2ccc(Nc3nc(NCCN4CCOCC4)nc(Nc4ccc(F)cc4)n3)cc2n1Cc1ccccc1`, the growth in test [1] was 61.8%; in [2], 37.3%; in test [3] it was 60.6%; in test [4], 52.2%; in [5] it was 55.6%; in test [6] it was -13.9% (active). Moreover, the growth in [7] is 29.5%; in test [8], 22.7%; in test [9], 0.147% (active); in test [10] it was 3.11% (active); in test [11], 50.2%; in test [12], 84.1%. The growth in test [13] is 98.1%; in test [14], 79%; in test [15], 69%; in test [16] it was 73.7%; in test [17] it was 40.6%.
Consider `O=C(Nc1ccc2[nH]c3ccccc3c2c1)c1ccccc1Cl`, for which the growth in test [1] is 61.3%; in [2] it was 65.7%; in [3], 49.7%; in [4], 70%; in test [5], 27.2%; in test [6] it was 44.7%. Also, the growth is 40.1% in test [7]; 33.4% in test [8]; 17.6% in test [9]; 67.5% in [10]; 72.4% in test [11]; 82.4% in [12]. For the same molecule, the growth is 101% in test [13]; 50.5% in test [14]; 50.1% in test [15]; 50.9% in test [16]; 70.6% in test [17]; 18.8% in test [18].
Regarding `COc1ccc(C(=O)/C=C/c2cn(-c3ccccc3)nc2-c2cccc(Nc3ccnc4cc(Cl)ccc34)c2)cc1`, the growth was 89.8% in test [1]; 86.6% in test [2]; 120% in [3]; 103% in test [4]; 94.3% in test [5]; 94.8% in test [6]. Besides, the growth in [7] is 48.3%; in [8], 104%; in test [9], 8.4% (active); in test [10] it was 66.7%; in test [11], 91.1%; in [12] it was 111%. The growth was 115% in [13]; 118% in [14]; 105% in [15]; 110% in [16]; 88.8% in test [17].
`CCOC(CN1CCN(CC(C)C(=O)c2ccccc2)CC1)c1ccccc1` (stereo unspecified): the growth is 98.6% in test [1]; 89% in [2]; 115% in test [3]; 106% in [4]; 93.7% in test [5]; 97.1% in [6]. The growth in test [7] is 84.7%; in [8], 105%; in test [9] it was 99.3%; in [10], 88.8%; in test [11], 104%; in test [12] it was 110%. Also, the growth was 93.4% in test [13]; 105% in [14]; 104% in test [15]; 112% in test [16]; 115% in [17]; 106% in test [18].
On to `Cc1ccc(-c2nc3ccccc3c(=O)n2/N=C/c2cccc3ccccc23)cc1`, for which the growth in test [1] is 82.3%; in [2], 48.3%; in test [3], 101%; in test [4], 80.7%; in test [5], 54.4%; in [6], 109%. The growth in test [7] is 55.2%; in test [8] it was 55.9%; in [9], 49.8%; in test [10], 73.6%; in test [11] it was 84.2%; in test [12], 102%. Moreover, the growth in test [13] was 76.2%; in test [14], 76.4%; in test [15], 50.1%; in test [16], 71.6%; in [17] it was 100%; in test [18] it was 78.6%.
